“And” between values parts separate entries of the source, which are not always exact repeats. Equal values may be shown once. The campaign covered roughly 310,000 compounds. About 1,000 (0.32%) were called active. A selection follows. Potency and affinity values are given separately. A number with no mark means an inactive call. How the calls were made is not given here.

The inhibition is the relative decrease from the control value, in per cent.

This experiment is described as follows: Inhibition of PhoP regulon, Salmonella typhi GFP reporter cells, confirmation, 4 h (AID 1850).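 Further: 0% = induced wells with vehicle and 100% = uninduced wells.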 To be noted: Salmonella Typhi PhoP-promoter GFP reporter, fluorescence, at 50 µM, hits give high values.
Turning to `Cc1ccc(CC2CC(=O)N(c3ccc(C)cc3)C2=O)cc1` (stereo not drawn), the inhibition was 7.02%.
Take `CCn1c2ccccc2c2cc(NC(=O)CSc3nnc(-c4ccccc4OC)n3N)ccc21`: the inhibition was -0.4%.
Under `N=c1c2c(-c3ccccc3)c(-c3ccccc3)n(Cc3ccccc3)c2ncn1CCCn1ccnc1` stands -3.96%; under `N=c1c2c(-c3ccccc3)c(-c3ccccc3)n(Cc3ccco3)c2ncn1CCCO`, 12.1%.
Under `CCOC(=O)C1=C(CS(=O)(=O)c2ccccc2)NC(=O)NC1c1ccc(OC)c(OC)c1` (stereo not drawn) stands -2.15%.
Under `Cn1c2c(c(=O)n(C)c1=O)CN(Cc1ccc(F)cc1)CN2` stands 7.57%; under `Fc1ccc(-c2nc3ccccc3[nH]2)cc1`, -1.08%.
Take `c1ccc2[nH]c(-c3ccncc3)nc2c1`: the inhibition was 5.01%.
Under `C[N+](C)(C)CCCCCC[N+](C)(C)C` stands -25.1%.
In the case of `CCCCCC[N+](C)(C)CCSSCC[N+](C)(C)CCCCCC`, the inhibition was 5.58%.
Regarding `C[N+](C)(C)CCCCCCCCCC[N+](C)(C)C`, the inhibition was 8.92%.
Under `C#CC[N+](C)(C)CCCCCCCCCC` stands 2.68%; under `CC1CC(=O)Nc2ccccc2N1C(=O)Nc1ccc(F)cc1` (stereo not drawn), -0.31%; under `Cc1ccc(-c2ccc(C(=O)O)o2)cc1Cl`, 6.76%.
Take `CCOC(=O)C(=CNc1cc(C)ccc1C)C(=O)OCC`: the inhibition is -9.72%.
Under `CCOC(=O)Cc1csc(NC(=O)c2cnc3scc(C)n3c2=O)n1` stands -13.9%.
Under `CN1CCN(C(c2ccccc2)c2ccc(Cl)cc2)CC1` (stereo not drawn) stands -4.81%.
`O=C(O)c1cc(S(=O)(=O)N2CCN(C(c3ccccc3)c3ccccc3)CC2)ccc1Cl`: the inhibition was -2.19%.
For the compound `CN1CCN(CCOc2cccc(Cl)c2)CC1`, the inhibition is 4.36%.
Under `CN1CCN(C(c2ccccc2)c2ccccc2)CC1` stands -1.19%.
For the compound `Cc1cc(C)cc(C(=O)NCC(=O)OC(C)C(=O)N(C)c2ccccc2)c1` (stereo not drawn), the inhibition was -2.85%.
For `Cc1nc2sc3c(c2c(=O)[nH]1)CCCCC3`, the inhibition is -10.5%.
Under `Cc1ccccc1-n1ccnc1SCC(=O)NCc1ccco1` stands 1.18%.
For the compound `O=C(c1ccc(Cl)c(NC2=NC3CS(=O)(=O)CC3S2)c1)N1CCN(c2ccccc2)CC1` (stereo not drawn), the inhibition is -0.27%.
Under `Cc1ccc(OCCn2cc(C#N)c3ccccc32)cc1` stands -3.38%; under `COc1ccc(F)cc1S(=O)(=O)NC1CC(C)(C)NC(C)(C)C1`, -0.42%; under `CCOc1cccc2sc(=NC(=O)CCS(=O)(=O)c3ccc(F)cc3)n(C)c12`, -5.1%.
Under `O=C(C1CCCN(S(=O)(=O)c2cccc3nonc23)C1)N1CCN(c2cccc(Cl)c2)CC1` (stereo not drawn) stands 2.17%; under `CCCNC(=O)C1CC(=O)N(c2ccc(OCC)cc2)C1` (stereo not drawn), -4.98%.
Under `Cc1cccc(Nc2nc(NCc3ccco3)nc(N)c2[N+](=O)[O-])c1` stands -3.95%; under `COc1ccc(OC)c(Nc2nc(NCc3ccco3)c3ccccc3n2)c1`, -4.32%; under `Oc1ccccc1Nc1nc(NCc2ccccc2)c2ccccc2n1`, 2.95%.
As to `Cc1ccccc1Nc1nc(NCc2ccco2)c2ccccc2n1`, the inhibition was -14.1%.
Turning to `COc1cccc(-c2nc(NCc3ccco3)c3ccccc3n2)c1O`, the inhibition was -5.74%.
Under `CSc1nc(NCc2ccco2)c2ccccc2n1` stands 3.85%; under `Cc1cccc(Nc2nc(N)c([N+](=O)[O-])c(NCc3ccco3)n2)c1`, -6.31%; under `Fc1ccccc1-c1nc(NCc2ccco2)c2ccccc2n1`, -5.43%.
`COc1ccccc1-c1c(C)nn2c(N3CCC4(CC3)OCCO4)cc(C)nc12`: the inhibition was -2.41%.
`O=C(COC(=O)C1CC(=O)N(c2nc(-c3ccccc3)cs2)C1)c1ccccc1` (stereo not drawn): the inhibition was -9.24%.
Under `CC(=O)NC(Cc1ccc(N(CCCl)CCCl)cc1)C(=O)NCC(=O)NCC(=O)O` (stereo not drawn) stands 6.1%; under `Cc1nn(CCCC(=O)NCCCN2CCN(C)CC2)c(=O)c2c1sc1ccccc12`, 11.5%.
Under `Cc1ccc(S(=O)(=O)NCCC(=O)OCc2ccc([N+](=O)[O-])cc2)cc1C` stands -4.36%; under `COC(=O)c1cc2oc(C)cc2n1CC(=O)N1CCCc2ccccc21`, -6.03%; under `O=C(Nc1ccn(Cc2c(F)c(F)c(F)c(F)c2F)n1)c1cccc(Cn2cc([N+](=O)[O-])cn2)c1`, -7.4%.
Regarding `CCc1cccc(C)c1NC(=O)c1cccnc1`, the inhibition is -4.39%.
Under `O=C1C(Cl)=C(NCCN2CCCCC2)C(=O)c2ccccc21` stands -2.93%.
Under `Cc1ccc(Nc2nc(NCc3ccco3)c3ccccc3n2)cc1` stands 5.88%.
Under `Nc1nc(Nc2ccccc2)nc(NCc2ccco2)c1[N+](=O)[O-]` stands 3.06%; under `O=C(OCC(=O)N(Cc1ccccc1)Cc1ccccc1)c1ccccc1NCCO`, -4.63%; under `CSc1nc2c(c(=O)[nH]1)C(c1ccc(C(F)(F)F)cc1)CC(=O)N2` (stereo not drawn), 6.77%.
For the compound `CNc1oc(-c2cccs2)nc1S(=O)(=O)c1ccccc1`, the inhibition was -10%.
For `COc1ccc(C(OCC(O)CN(C)C2CCCCC2)c2ccc(OC)cc2)cc1` (stereo not drawn), the inhibition was -25.4%.
As to `O=C(N/N=C/c1ccc(-c2ccc([N+](=O)[O-])cc2)o1)C(O)c1ccccc1` (stereo not drawn), the inhibition was -3.63%.
Under `Cc1ccc(/C=N/NC(=O)C(O)c2ccccc2)o1` (stereo not drawn) stands 1.91%; under `Cc1cc(C(=O)N/N=C/c2ccc([N+](=O)[O-])s2)c2ccccc2n1`, 4.3%; under `Cc1ccc(NC(C)C(=O)N/N=C/c2ccc([N+](=O)[O-])s2)cc1` (stereo not drawn), -1.13%.
Under `O=C(N/N=C/c1ccc(Cl)s1)C(O)c1ccccc1` (stereo not drawn) stands -6.88%.
Under `O=C(N/N=C/c1ccc([N+](=O)[O-])s1)c1ccccc1` stands 6.9%.
On to `O=C(N/N=C/c1ccc([N+](=O)[O-])s1)c1cccc(Br)c1`, for which the inhibition was -0.18%.
Consider `O=C(N/N=C/c1ccc(Br)s1)c1ccccc1[N+](=O)[O-]`, for which the inhibition was -8.63%.
Under `O=C(c1cc2ccccc2cc1O)N1CCN(c2ccc([N+](=O)[O-])cc2)CC1` stands 6.8%.
`O=C(NCCCSc1ccccc1)c1ccc(=O)[nH]c1`: the inhibition is -9.17%.
Under `C=CCc1cc(Cl)ccc1OCCN1CC(C)OC(C)C1` (stereo not drawn) stands -16%.
On to `Cn1c(-c2cccc([N+](=O)[O-])c2)cnc1NCc1ccc(C#N)cc1`, for which the inhibition was -3.32%.
Under `CC1(C)Cc2c(sc3c2c(N)nc(=S)n3Cc2ccccc2)CO1` stands -10.9%.
Under `O=C(NCCC1=CCCCC1)c1cc(S(=O)(=O)N2CCOCC2)ccc1Cl` stands -3.59%; under `Cc1ccc(S(=O)(=O)Nc2cc(C(=O)N3CCC4(CC3)OCCO4)ccc2N2CCCCC2)cc1`, 3.06%; under `Cc1nc(SCC(=O)Nc2cc(Cl)ccc2[N+](=O)[O-])nc(C)c1C`, 1.39%.
Under `O=C(CSc1nc2ccccc2[nH]1)N1CCN(C(=O)c2ccco2)CC1` stands -8.53%; under `CCOc1ccc(CSC(=N)N)cc1Cl`, 20.5%.
Turning to `COc1ccc(CSC(=N)N)cc1[N+](=O)[O-]`, the inhibition is -11.2%.
Under `CCCCOc1ccc(CSC2=NCCN2)cc1[N+](=O)[O-]` stands 7.52%.
Regarding `CCCOc1ccc(CCCN=C(N)N)cc1Cl`, the inhibition is 22.8%.
Under `CCOc1ccc(CSC(=N)N)cc1[N+](=O)[O-]` stands -0.03%.
Regarding `CCCCOc1ccc(CSCCN)cc1Cl`, the inhibition was 12%.
Under `CCCOc1ccc(CSC2=NCCN2)cc1[N+](=O)[O-]` stands 23.3%.
For the compound `CCOc1ccc(CN=C(N)N=C(N)N)cc1Cl`, the inhibition was 20%.
As for `Cc1cc(C(=O)Cn2nc(C(=O)O)c3ccccc3c2=O)c(C)n1-c1ccc(OC(F)F)cc1`, the inhibition is -17.2%.
Under `CCOC(=O)c1ccc(NC(=O)N2CCOCC2)cc1` stands 9.07%; under `O=C(CCN1C(=O)C2CC=C(Cl)CC2C1=O)N1CCCCC1` (stereo not drawn), 4.62%; under `O=C1c2ccccc2-c2nc3ccccc3n21`, -6.73% and -7.55%.
As to `CCCOc1ccc(Br)cc1CSC(=N)N`, the inhibition was 20.4%.
Under `CCOc1ccc(Br)cc1CSC(=N)N` stands -6.33%.
Under `O=C(CN1C(=O)NC2(CCCC2)C1=O)Nc1ccc(S(=O)(=O)N2CCOCC2)cc1` stands -0.54%; under `OCCNc1nc(Nc2ccccc2)nc(Nc2ccccc2)n1`, -3.62%.
Under `O=C(NCCO)c1nc(NCCO)c2ccccc2n1` stands -2.84%; under `OCCNc1nc(Nc2ccccc2Cl)nc(N2CCCC2)n1`, -6.06%; under `OCCNc1nc(Nc2ccc(O)cc2)nc2ccccc12`, 1.07%.
Take `Cc1cc(NCCO)c2ccccc2n1`: the inhibition was -12.1%.
Under `OCCNc1nc(NCc2ccccc2)c2ccccc2n1` stands -4.21%; under `Cc1ccc(Nc2nc(N)c([N+](=O)[O-])c(NCCO)n2)cc1C`, 13.6%; under `OCCNc1nc(-c2ccccc2)nc2ccccc12`, 16%.
`O=C(CSc1ccc2c(c1)OCCO2)NCc1ccccc1`: the inhibition was 6.58%.
As for `CC(Sc1nnc(Nc2ccccc2)s1)C(=O)NC1CCCc2ccccc21` (stereo not drawn), the inhibition was 9.25%.
With `O=C(COc1ccc(Br)cc1)N(CCO)CCO`, the inhibition is -3.36%.
Under `O=P(O)(Oc1ccccc1)OC(c1ccccc1)C(F)(F)C(F)(F)F` (stereo not drawn) stands 5.37%.
Under `O=C(NCCNS(=O)(=O)c1ccc(Cl)cc1)c1cc(OCC(F)(F)F)ccc1OCC(F)(F)F` stands 0.75%; under `c1coc(-c2cc(C3CCNCC3)[nH]n2)c1`, 10.6%.
